Screens deposited in PubChem by The Scripps Research Institute Molecular Screening Center.
The list is not random: actives were taken first. Their share in the collection is about 4.1%.
DAX1 inh-1 = DAX1 (NR0B1) inhibitors, primary screen, cell-based, HEK293, Gal4-DAX1, luciferase luminescence. Nuclear receptor subfamily 0 group B member 1 (Homo sapiens), P51843. HEK293 Gal4-DAX1 luciferase reporter. inhibition, % at 6.75 µM. actives 0.99% (n = 340,000). AID 504766, 2011;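 active = inhibition above the mean over all tested compounds plus 3 SD, cut at about 4.2% in these data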;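 note: inhibition shows as a rise in luminescence from relieved DAX1 repression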
Target sequence (P51843 207-470 limits assumed): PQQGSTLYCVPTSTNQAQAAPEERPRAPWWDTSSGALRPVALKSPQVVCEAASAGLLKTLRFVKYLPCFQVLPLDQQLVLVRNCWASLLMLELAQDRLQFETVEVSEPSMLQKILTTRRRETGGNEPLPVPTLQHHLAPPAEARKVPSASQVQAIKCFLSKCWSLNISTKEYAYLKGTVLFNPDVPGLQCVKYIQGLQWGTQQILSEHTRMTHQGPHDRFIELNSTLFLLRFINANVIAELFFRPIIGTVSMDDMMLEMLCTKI
DAX1 inh-2 = DAX1 (NR0B1) inhibitors on StAR promoter, primary screen, cell-based, luminescence, SF-1 (NR5A1), full-length DAX-1 | HEK293T StAR-luciferase reporter, SF-1/DAX-1 repression relief | inhibition, % at 6.8 µM | actives 1.1% (n = 370,000);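 active = inhibition above the mean over all tested compounds plus 3 SD, cut at about 3.6% in these data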;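 note: higher inhibition means more luminescence from relief of DAX-1 repression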
hcDAF12 agonist = H. contortus DAF-12 nuclear receptor activators, primary screen, cell-based, luminescence, HEK293, lit1-tk-luc reporter; actives 1.4% (n = 370,000); AID 652067, 2013; activation, % at 6.8 µM; HEK293 hcDAF-12 lit1-tk-luc reporter; 0% DMSO, 100% Δ7-dafachronic acid;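 active = activation above the mean of all tested compounds plus 3 SD, cut at about 5.5% in these data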
hgDAF-12 ag = H. glycines DAF-12 receptor agonists, primary screen, cell-based, luminescence, HEK293, GAL4 fusion, UAS-luciferase. activation, % at 6.8 µM. HEK293 GAL4-hgDAF12 UAS-luciferase reporter, agonist luminescence; normalized to butyrate control. AID 687014, 2013. actives 1.8% (n = 370,000);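 active = activation above a cutoff set at the mean of all screened compounds plus 3 SD, cut at about 10% in these data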
ssDAF12 agonist = S. stercoralis DAF-12 nuclear receptor activators, primary screen, cell-based, luminescence, HEK293, GRIP1 co-expression, lit1-tk-luc; Nuclear hormone receptor DAF-12 (Strongyloides stercoralis); HEK293 ssDAF-12/GRIP1 lit1-tk-luc reporter; % of 3 µM dafachronic acid response; activation, % at 6.8 µM; actives 1% (n = 370,000); AID 652126, 2013;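 active = activation above the mean over all tested compounds plus 3 SD, cut at about 0.9% in these data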
DAX1 conf = DAX1 (NR0B1) inhibitors relieving SF-1 repression, confirmation, cell-based, luminescence, HEK293T, full-length DAX-1, SF-1 activated StAR promoter; actives 87% (n = 2,400); shares compounds with DAX1 inh-2; inhibition, % at 6.8 µM; HEK293T StAR-promoter luciferase reporter, SF-1/DAX-1 repression;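 active = inhibition above the average of every tested compound plus 3 SD, cut at about 3.8% in these data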
SF1 mutant ctr = StAR reporter signal changes without DAX1, counter-screen for DAX1 inhibitor project, cell-based, luminescence, AF-2 mutant SF-1, transactivation | shares compounds with DAX1 inh-2 | HEK293 StAR-luciferase, SF-1 AF2 mutant | inhibition, % at 6.8 µM | actives 78% (n = 2,400) | AID 652136, 2013;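 active = inhibition above the mean of all tested compounds plus 3 SD, cut at about 3% in these data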
A number is an active result; n = inactive; x = no result given.

SMILES | DAX1 inh-1 | DAX1 inh-2 | hcDAF12 agonist | hgDAF-12 ag | ssDAF12 agonist | DAX1 conf | SF1 mutant ctr
CC(=O)c1cccc(NC(=O)NC2CCCCCCC2)c1 | n | n | n | n | n | x | x
Cc1ccnc(NC(=O)c2ccc(OCC3CCCO3)cc2)c1 (configuration not stated) | n | 6.8 | n | n | n | 4.5 | n
Cc1cc(O)c(N=Nc2ccc(C(=O)O)cc2)cc1C | 4.3 | 5.2 | n | n | n | 21 | 7.7
Cc1ccn2cc(-c3ccc4c(c3)NC(=O)CO4)nc2c1 | n | 5.3 | n | 11 | n | 8.6 | 6.0
CC(C)C(C)(C#N)NC(=O)CSc1nnc(-c2ccncc2)n1Cc1ccccc1 (configuration not stated) | n | n | n | n | n | x | x
c1ccc(CSc2nc3ncccn3n2)cc1 | n | 6.8 | n | n | n | 8.4 | 4.8
Cc1ccccc1NS(=O)(=O)c1nnc(NC(=O)c2ccc(Br)cc2)s1 | n | n | n | n | n | x | x
O=C(OCCn1c(=S)sc2ccccc21)c1ccccc1 | n | 6.7 | n | n | n | 9.1 | 7.1
O=C(c1ccc(CS(=O)(=O)c2ccc(Br)cc2)o1)N1CCCC1 | n | n | n | n | n | x | x
CCOc1cc(N2CCC(O)CC2)ccc1Nc1ncc2c(n1)N(C)c1ccccc1C(=O)N2C | x | 5.9 | n | n | n | n | n
COc1cc(/C=N/NC(=O)c2ccoc2C)cc(OC)c1OC | n | n | n | n | n | x | x
CC(C)C(=O)Nc1cccc(C(=O)Nc2nnc(C(C)C)s2)c1 | n | n | n | n | n | x | x
COc1ccccc1C(=O)Nc1nnc(SCC(=O)NCC2CCCO2)s1 (configuration not stated) | n | 10 | n | 11 | n | 9.6 | 9.2
O=C1NC(=O)C(=O)N1 | n | n | n | n | n | x | x
COc1ccc(-n2c(CSc3ccc(Cl)cc3)n[nH]c2=S)cc1 | x | n | n | n | n | x | x
O=C1CC(c2ccccc2)CC2=C1C1(CCCC1)N=C(Nc1nc3ccccc3o1)N2 (configuration not stated) | x | 4.5 | n | n | n | n | n
O=C(Nc1ccc(Nc2ccccc2)cc1)N1CCOCC1 | n | n | n | n | n | x | x
Clc1cccc(-c2nc3ccc(Br)cn3c2Cc2ccccc2)c1 | x | 6.7 | n | n | n | 4.6 | n
O=C(O)c1ccccc1NN=Cc1ccccc1 | 4.5 | 5.6 | n | n | n | 9.3 | 5.9
CNc1nc(-c2ccc3c(c2)CCN3C(=O)c2ccccc2F)c(C)s1 | n | n | n | n | n | x | x
Cc1cc(C(=O)Nc2sc3c(c2C#N)CCC3)no1 | n | n | n | n | n | x | x
Cc1ccc(S(=O)(=O)NCCCNS(=O)(=O)c2ccccc2[N+](=O)[O-])cc1 | n | n | n | n | n | x | x
CCOC(=O)[C@@]12CCC3=C1N(CCC3)C(=O)[C@H](CC(=O)NCc1ccc(C)o1)C2 | x | n | n | n | n | x | x
COc1ccc(N=Nc2cc(OC)c(N)cc2OC)cc1 | n | n | n | n | n | x | x
COc1ccc(Cn2cc(CN3[C@@H](CC(C)C)COc4ccc(Cl)cc4S3(=O)=O)nn2)cc1 | x | n | n | n | n | x | x
Cc1ccc(-c2cc(C(=O)N3CCOCC3)c3ccccc3n2)cc1 | n | n | n | n | n | x | x
O=C1Nc2ccccc2N(C(=O)c2ccc(-c3ccccc3)cc2)C1c1nc2ccccc2[nH]1 (configuration not stated) | x | 20 | 9.1 | 26 | n | 8.2 | 4.8
